Screens from PubChem BioAssay.
HTT cytoprotect = qHTS Multiplex Assay to Identify Dual Action Probes in a Cell Model of Huntington: Cytoprotection (ATP); PC12 HTT-Q103 induced, cytoprotection, ATP luminescence, 40 h; Potency, µM (top dose mostly 56.4 µM), inactives show cytoprotection (ATP increase), actives largely listed as activators; actives 0.14% (n = 230,000); also: potency is read from the fitted curve at half-maximal effect; % of control where 0% means no effect; nearly all actives have a fitted effect of over 45% in size
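PC12 cells stably carrying ecdysone-inducible Htt exon 1 (Q103)–GFP were induced with 100 nM tebufenozide (final) alongside library compounds in a dose series. Cytoprotection was scored as retained ATP by ATPlite luminescence.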
HPGD block = qHTS Assay for Inhibitors of HPGD (15-Hydroxyprostaglandin Dehydrogenase). 15-hydroxyprostaglandin dehydrogenase [NAD(+)] (Homo sapiens), P15428. Potency, µM, for inactives: top-dose activity change, negative = inhibition, usual class: inhibitors. AID 894, 2007. purified HPGD, NADH fluorescence kinetic, PGE2 substrate. actives 4.3% (n = 150,000); active = well fitted inhibition curve with a large enough effect, not every such curve was filed as active; inconclusive = small, poorly fitted or top-dose-only effect, or another doubt; inactive = no such curve, though single readings can be large or run the other way; also: potency is read from the fitted curve at half-maximal effect; % is scaled to controls: 0 for no effect and ±100 for the full control effect
Target sequence (P15428 whole entry, looked up): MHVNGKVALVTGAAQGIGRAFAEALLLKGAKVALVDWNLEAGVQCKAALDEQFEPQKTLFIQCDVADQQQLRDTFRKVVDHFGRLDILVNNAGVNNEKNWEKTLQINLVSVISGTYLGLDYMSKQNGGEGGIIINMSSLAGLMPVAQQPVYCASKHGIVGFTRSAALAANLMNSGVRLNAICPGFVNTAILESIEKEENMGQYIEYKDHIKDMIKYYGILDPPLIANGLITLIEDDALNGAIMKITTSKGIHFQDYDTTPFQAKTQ
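20 nM HPGD preincubated 15 min at room temperature with compound in 50 mM Tris-HCl pH 8, 0.01% Tween 20. Started with 1 mM NAD+ and 30 uM prostaglandin E2; NADH fluorescence (360/450 nm) read 5 times over 30-s intervals, last minus first.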
RGS12 GoLoco inh = qHTS Assay for Inhibitors of RGS12 GoLoco Motif Activity (Red Fluorophore); actives 0.44% (n = 230,000); Potency, µM (highest dose often 61.6 µM), without a hit: at the top dose activity, negative = inhibition, hits mostly inhibitors; Gai1:RGS12 GoLoco peptide FP, rhodamine, 10 min; AID 880, 2007; Guanine nucleotide-binding protein G(i) subunit alpha-1 (Homo sapiens), P63096; active = well fitted inhibition curve with a large enough effect, not every such curve was filed as active; inactive = no such curve, though single readings can be large or run the other way; also: potency is read from the fitted curve at half-maximal effect; % is scaled to controls: 0 for no effect and ±100 for the full control effect; nearly all actives have a fitted effect of over 30% in size
HTT aggregate = qHTS Multiplex Assay to Identify Dual Action Probes in a Cell Model of Huntington: Aggregate Formation (GFP); PC12 HttQ103-GFP aggregates, Acumen cytometry, 40 h; Potency, µM (series often up to 46.1 µM), without a hit: at the highest dose activity change, negative = inhibition, usual class: inhibitors; actives 1.1% (n = 220,000); AID 1688, 2009; also: potency is read from the fitted curve at half-maximal effect; % is scaled to controls: 0 for no effect and ±100 for the full control effect; nearly all actives have a fitted effect of over 60% in size
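Read-out: GFP aggregate count by laser scanning cytometer (488 nm excitation, 500-530 nm emission, 1–25 µm objects >6 SD above background). Cells: PC12, inducible HTTex1-Q103-GFP, 100 nM tebufenozide; compounds titrated.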
PNC assembly inh = High Content Assay for Compounds that inhibit the Assembly of the Perinucleolar Compartment. PC3M PTB-GFP, PNC prevalence imaging, 16 h; stronger effect = lower value. activity change (PNC), negative = inhibition, % at 10 µM. actives 3.1% (n = 140,000);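 active = readout at or below -70, meaning at least 70% loss of cells showing the perinucleolar compartment, a nuclear body marking cancer cells; inconclusive = readout between -30 and a set limit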;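 also: plate controls were DMSO wells for no effect and camptothecin positive control wells for full effect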
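PC3M cells stably expressing PTB-GFP, 750–1000 cells/well, treated 16 h at 37 °C with compound (23 nl of library stock), in duplicate. After paraformaldehyde fixation and Hoechst stain, imaged at 20x; PNC prevalence scored by image analysis.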
ALDH1A1 inh = qHTS Assay for Inhibitors of Aldehyde Dehydrogenase 1 (ALDH1A1); Aldehyde dehydrogenase 1A1 (Homo sapiens), P00352; Purified ALDH1A1, NADH fluorescence, propionaldehyde substrate; Potency, µM (doses to about 75.3 µM), without a hit: at the highest dose activity, negative = inhibition, actives largely listed as inhibitors; actives 7.3% (n = 220,000); active = well fitted inhibition curve with a large enough effect, not every such curve was filed as active; inconclusive = small, poorly fitted or top-dose-only effect, or another doubt; inactive = no such curve, though single readings can be large or run the other way;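 also: potency is read from the fitted curve at half-maximal effect; plate controls were no enzyme wells and a reference inhibitor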
Target sequence (P00352 whole entry, looked up): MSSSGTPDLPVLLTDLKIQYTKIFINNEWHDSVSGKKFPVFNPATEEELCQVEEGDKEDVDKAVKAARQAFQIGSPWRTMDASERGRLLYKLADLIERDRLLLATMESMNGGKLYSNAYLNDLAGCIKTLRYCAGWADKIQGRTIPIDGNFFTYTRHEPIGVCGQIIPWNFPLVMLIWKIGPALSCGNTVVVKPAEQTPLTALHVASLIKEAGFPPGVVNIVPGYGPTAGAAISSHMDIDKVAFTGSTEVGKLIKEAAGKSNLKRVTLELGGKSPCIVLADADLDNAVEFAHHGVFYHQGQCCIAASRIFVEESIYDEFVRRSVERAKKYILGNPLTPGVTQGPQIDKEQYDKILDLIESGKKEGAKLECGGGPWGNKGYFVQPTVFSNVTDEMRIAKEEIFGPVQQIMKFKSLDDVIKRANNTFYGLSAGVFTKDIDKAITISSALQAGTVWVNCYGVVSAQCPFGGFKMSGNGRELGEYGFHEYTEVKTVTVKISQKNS
Active calls of the source: *; ? = inconclusive; · = not tested or not shown; [ ] = remark or other dose. An excerpt weighted towards active compounds, which were near 11% of everything screened. Unless noted, calls follow the shape of the dose curve; as a rule, active = well fitted curve in the direction sought with a large enough effect; inconclusive = small, poorly fitted or top-dose-only effect, or another doubt; inactive = no such curve, though single readings can be large; an effect the other way counts as inactive or inconclusive.

SMILES	HTT cytoprotect	HPGD block	RGS12 GoLoco inh	HTT aggregate	PNC assembly inh	ALDH1A1 inh
CC1CCc2c(sc(NC(=O)Cn3nc(C(F)(F)F)c4c3CCCCC4)c2C#N)C1 (stereo not drawn)	-28%	35µM*	-5%	-7%	32	25µM*
Cc1ccc(C2/C(=C(/O)c3cnn(-c4ccccc4)c3C)C(=O)C(=O)N2CCN2CCOCC2)o1 (stereo not drawn)	-46%	-18%	41%	17%	-28	7.9µM*
Cc1ccc2cc(C)c(SCC(=O)NCc3ccco3)nc2c1	-42%	·	9%	8%	·	14µM*
C(=Nc1ccc(Nc2ccccc2)cc1)c1ccc2ccccc2c1	3%[10 µM]	-23%	3%	0%	-83*	?
Cc1ccc(NC(=O)c2cc(-n3cnnc3)ccc2Cl)cc1	24%[10 µM]	-8%	7%	-23%	22	0%
Cc1nc(SC2CC(=O)N(c3ccccc3)C2=O)nc2c1CCCC2 (stereo not drawn)	-12%	-10%	5%	2%	?	-12%
CC(C)C[C@@H](C=O)NC(=O)[C@H](CC(C)C)NC(=O)[C@H](CC(C)C)NC(=O)OCc1ccccc1	21%	·	9%	·	·	14µM*
CCCNC(=O)Cn1sc2nc(C)cc(C)c2c1=O	14%[10 µM]	·	7.9µM*	-4%[9.22 µM]	·	·
Cc1cccc(C)c1Nc1oc(-c2ccccc2)nc1-c1ccccc1	10%	-15%	7%	·	·	5%
CCOc1ccc(N(CC(=O)Nc2ccccc2C(=O)NC(C)CC)S(C)(=O)=O)cc1 (stereo not drawn)	·	-14%	-1%	22%	33	-10%
Cc1sc(NC(=O)C2CCCCC2C(=O)O)c(C(N)=O)c1-c1ccccc1 (stereo not drawn)	-75%	-14%	5%	-9%	64	-12%
COc1ccc(-c2csc(NNC3=NCCCCC3)n2)cc1	-32%[10 µM]	·	2%	27%	·	13µM*
Cc1cc(/C=C2\SC(=S)N(Cc3ccco3)C2=O)c(C)n1-c1cccnc1	-16%	-15%	107%	?	19	0.28µM*
N#C/C(=N\Nc1ccc(F)cc1)C(=N)N1CCCCC1	-63%	-25%	3%	16%	-3	28µM*
Cc1cc(C(=O)OCC(=O)NCc2cccs2)c2ccccc2n1	-9%	·	4%	2%	·	-1%
O=C(/C=C/c1ccccc1)NCCCNC(=O)/C=C/c1ccccc1	-17%[10 µM]	·	-1%	1%	·	-4%
CCOC(=O)N1CCN(S(=O)(=O)c2cccs2)CC1	-17%[0.074 µM]	-13%	7%	0%	47	-2%
Cc1cc(OCC(=O)Nc2ccc(F)c(F)c2)nc(C(C)C)n1	-1%	-12%	4%	2%	24	25µM*
NC(=O)c1cc(C(=O)c2cccc(Cl)c2Cl)c[nH]1	-4%	·	-2%	-21%	·	?
CCC(C)Oc1cccc(C(=O)Nc2ccccc2N2CCOCC2)c1 (stereo not drawn)	-21%	-18%	5%	-1%	-87*	?
CNc1ccc(Br)cc(C(=O)/C=C/c2ccc(Cl)cc2Cl)c1=O	7%[10 µM]	·	72%	15%[9.22 µM]	·	?
Cc1cccc(-n2ncc3c(N4CCCC4)ncnc32)c1	-159%[0.074 µM]	-6%	7%	14%	?	?
O=C(OCn1ncc(Br)c(Br)c1=O)c1c(F)cccc1F	-126%	28µM*	-7%	?	?	0.5µM*
CCN(Cc1ccccc1)Cc1nnnn1Cc1ccccc1	20%[10 µM]	·	10%	-5%[9.22 µM]	·	?
CC(C)NC(=O)N1CCC2(CC1)CCN(S(=O)(=O)c1ccccc1)CC2	12%	-8%	9%	·	·	-5%
SMILES	HTT cytoprotect	HPGD block	RGS12 GoLoco inh	HTT aggregate	PNC assembly inh	ALDH1A1 inh
CC(=O)OC[C@@H]1O[C@@H](O/N=C2/C[C@@H](O)[C@@H](O)[C@@H]3[C@@H]4C(=O)N(Cc5ccccc5)C(=O)[C@H]4CC[C@@H]23)[C@H](OC(C)=O)[C@H](OC(C)=O)[C@@H]1OC(C)=O	-11%[10 µM]	·	·	·	·	1%[13.5 µM]
CC(C)C[C@@H](N)C(=O)Nc1ccc2ccccc2c1	-11%[10 µM]	-9%	4%[14.2 µM]	·	·	4%[13.5 µM]
O=C(O)c1ccc(Nc2ncc([N+](=O)[O-])cc2[N+](=O)[O-])cc1	8%	·	5%	6%	·	-11%
CCCCCCC=O	-2%	-3%	-18%	·	·	-9%
O=C(Oc1ccc(-c2ccccc2)cc1)N1CCCCC1	-10%[0.074 µM]	-28%	0%	-32%	-20	0%
CN(C)c1ccc2c3c(cccc13)C(=O)N(c1ccccc1)C2=O	2%[10 µM]	·	6%	-2%[9.22 µM]	·	5%
O=C(NO)c1ccccc1	-1%	-9%	28µM*	·	·	-16%
COc1ccc(-c2ccc(C(=S)N3CCN(C(C)=O)CC3)o2)cc1	-30%	11µM*	-9%	-2%	?	11µM*
COc1ccccc1NC(=O)CSc1nnc(-c2ccncc2)o1	10%[10 µM]	-16%	-20%	5%	24	?
O=C(CSc1nc(O)cc(=O)[nH]1)N1CCCc2ccccc21	0%	18µM*	3%	-22%	-30	22µM*
CC(C)CC(c1nnnn1Cc1ccccc1)N1CCN(C(=O)c2ccco2)CC1 (stereo not drawn)	-3%[10 µM]	0%	8%	-2%	-17	25µM*
COc1ccc2c(c1)C(NC(C)=O)C(=O)N2C (stereo not drawn)	6%[0.074 µM]	2%	-4%	-1%	15	1%
O=C(CNC(=O)c1ccccc1)OC(C(=O)c1ccccc1)c1ccccc1 (stereo not drawn)	4%[10 µM]	-10%	-1%	-8%	?	-9%
CCSc1ccc(C(=O)NCC(=O)O)cc1	26%[10 µM]	·	-3%	23%[9.22 µM]	·	2%
CC(C)(C)c1ccc(CN2N=C(/C=C/c3ccccc3)CCC2=O)cc1	?	·	9%	?	·	-3%
CCOc1ccccc1NC(=O)C(OC(=O)c1ccc(O)cc1)c1ccccc1 (stereo not drawn)	12%[10 µM]	-10%	-10%	-1%	11	7.9µM*
CC(C)c1c(Cl)c(O)c(-c2ccccc2)c(=O)n1-c1ccc(F)cc1	·	-3%	-3%	4%	18	?
COc1ccc(C(=O)N2CCC3(CCN(Cc4ccc(C#N)cc4)CC3)CC2)cc1	-1%	-2%	4%	·	·	-7%
